High-throughput results from PubChem.
Shown is part of a subset that was picked to be rich in hits.
IDE exosite inh: exo-site inhibitors of human insulin-degrading enzyme. P14735. purified IDE, FL-6b probe fluorescence polarization; active compounds read low. z-score at 20 µM. 17,000 compounds, 6.3% hits. AID 1259349;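 active means z-score of -3 or lower, meaning strong loss of probe binding signal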;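 further: His-tagged human IDE residues 42-1019 made in E. coli with 30 nM FL-6b probe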
Hits are given with their value.

For CCC(=O)N1C[C@@H](O)COC[C@H]2O[C@H](CC(=O)NCc3ccc(Oc4ccccc4)cc3)CC[C@@H]21 the results were IDE exosite inh inactive.
For C[C@@H](O)C#Cc1ccc([C@@H]2[C@@H](CO)N3CCCCN(C(=O)c4ccncc4)C[C@H]23)cc1 the results were IDE exosite inh inactive.
For CCC(=O)Nc1ccc2c(c1)C(=O)N(C)C[C@H](OC)[C@@H](C)CN(C(=O)Cc1cccnc1)[C@H](C)CO2 the results were IDE exosite inh inactive.
`Cc1ccc(CN2CC(=O)N3[C@@H](CO)[C@H](c4ccc(Br)cc4)[C@@H]3C2)cc1` gave IDE exosite inh inactive.
O=C(c1ccc(F)cc1)N1CC(=O)N2[C@H](CO)[C@@H](c3ccc(/C=C/c4ccccc4)cc3)[C@H]2C1 was read as IDE exosite inh inactive.
Screening O=C(c1ccc(F)cc1)N1CC(=O)N2[C@H](CO)[C@H](c3ccc(-c4ccccc4F)cc3)[C@H]2C1 returned IDE exosite inh inactive.
Screening CN(C)C(=O)c1cccc(-c2ccc([C@@H]3[C@@H](C#N)N(C(=O)C4CC4)[C@@H]3CO)cc2)c1 returned IDE exosite inh -3.6.
For COc1ccc(C#Cc2ccc([C@@H]3[C@@H](CO)N4C(=O)CN(C(=O)NC(C)C)C[C@H]34)cc2)cc1 the results were IDE exosite inh inactive.
CS(=O)(=O)N1CC(=O)N2[C@H](CO)[C@@H](c3ccc(C#Cc4ccc(F)cc4)cc3)[C@H]2C1 was read as IDE exosite inh inactive.
Screening O=C(NC1CCCCC1)N1CC(=O)N2[C@H](CO)[C@@H](c3ccc(-c4cccc(F)c4)cc3)[C@H]2C1 returned IDE exosite inh inactive.
`CCCC#Cc1ccc([C@@H]2[C@@H](CO)N3CCCCN(CC4CCOCC4)C[C@H]23)cc1` gave IDE exosite inh inactive.
For O=C1CNC[C@H]2[C@H](c3ccc(-c4ccccc4F)cc3)[C@@H](CO)N12 the results were IDE exosite inh inactive.
Cc1ccc(OC(=O)N(C)C[C@H]2OCc3ccccc3-c3ccccc3C(=O)N([C@H](C)CO)C[C@@H]2C)cc1 was read as IDE exosite inh inactive.
Screening O=C(C[C@@H]1C[C@H]2c3cc(NC(=O)C4CCOCC4)ccc3O[C@H]2[C@H](CO)O1)NCc1cccnc1 returned IDE exosite inh inactive.
`CCC(=O)N1CCCCN2[C@H](CO)[C@@H](c3ccc(C#CCOC)cc3)[C@@H]2C1` gave IDE exosite inh inactive.
N#C[C@H]1[C@@H](c2ccc(-c3ccncc3)cc2)[C@@H](CO)N1C(=O)Cc1ccccc1 was read as IDE exosite inh inactive.
`CCC(=O)N1CC(=O)N2[C@H](CO)[C@@H](c3ccc(-c4ccccc4F)cc3)[C@H]2C1` gave IDE exosite inh inactive.
Screening Cn1cnc(S(=O)(=O)N2CCCCN3[C@H](CO)[C@H](c4ccc(C#CC5CCCC5)cc4)[C@H]3C2)c1 returned IDE exosite inh inactive.
Screening CCCNC(=O)N1CC(=O)N2[C@H](CO)[C@@H](c3ccc(C#CCC4CCCC4)cc3)[C@H]2C1 returned IDE exosite inh inactive.
N#C[C@@H]1[C@@H](c2ccc(-c3cccc(F)c3)cc2)[C@H](CO)N1c1nc(-c2ccccc2)cs1 was read as IDE exosite inh inactive.
Screening COCC(=O)N1CC(=O)N2[C@H](CO)[C@H](c3ccc(Br)cc3)[C@@H]2C1 returned IDE exosite inh inactive.
For COc1ccc(C#Cc2ccc([C@H]3[C@H]4CN(C(=O)c5ccccc5)CC(=O)N4[C@H]3CO)cc2)cc1 the results were IDE exosite inh inactive.
O=C(C1CCC1)N1CC(=O)N2[C@@H](CO)[C@@H](c3ccc(C#CCc4ccccc4)cc3)[C@@H]2C1 was read as IDE exosite inh -3.3.
COc1ccc2c3c(n(C)c2c1)[C@H](CO)N(C)CC31CCN(C(=O)CN2CCOCC2)CC1 was read as IDE exosite inh inactive.
Screening O=C(C1CCOCC1)N1CC(=O)N2[C@H](C1)[C@H](c1ccc(Br)cc1)[C@@H]2CO returned IDE exosite inh inactive.
CCC(=O)N1CC(=O)N2[C@@H](CO)[C@@H](c3ccc(-c4ccccc4F)cc3)[C@@H]2C1 was read as IDE exosite inh -5.57.
COCc1cn(CC[C@H]2CC[C@@H](NC(=O)Nc3c(C)noc3C)[C@H](CO)O2)nn1 was read as IDE exosite inh inactive.
For COc1ccc(C#Cc2ccc([C@H]3[C@@H](CO)N4CCCCN(S(=O)(=O)c5ccccc5)C[C@H]34)cc2)cc1 the results were IDE exosite inh inactive.
Screening COCC(=O)N1CC(=O)N2[C@@H](CO)[C@@H](c3ccc(-c4ccccc4C)cc3)[C@@H]2C1 returned IDE exosite inh -12.8.
`O=C(C1CCC1)N1CC(=O)N2[C@H](C1)[C@@H](c1ccc(C#CCc3ccccc3)cc1)[C@@H]2CO` gave IDE exosite inh inactive.
N#Cc1ccc(-c2ccc3c(c2)[C@H]2[C@H](CCN2C(=O)C2CCCCC2)[C@H](CO)N3)cc1 was read as IDE exosite inh inactive.
